# Compound activity (PubChem BioAssay)
# TRPML1 inh: blocks the human TRPML1 channel; TRPML1-inducible cells, Ca2+ dye fluorescence, FDSS; hits give low values; inhibition of EC80 agonist-evoked calcium signal; Q9GZU1; 0.02% of 390,000 active; activity change, negative = inhibition, % (no concentration beside the values); in the data active = activity change below about -50%; inconclusive = between about -30% and that limit;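 note: stimulus is agonist 54-4 at its EC80 concentration; % is set by controls: 0 for no effect and ±100 for the full control effect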
# Target sequence (Q9GZU1 whole entry, looked up): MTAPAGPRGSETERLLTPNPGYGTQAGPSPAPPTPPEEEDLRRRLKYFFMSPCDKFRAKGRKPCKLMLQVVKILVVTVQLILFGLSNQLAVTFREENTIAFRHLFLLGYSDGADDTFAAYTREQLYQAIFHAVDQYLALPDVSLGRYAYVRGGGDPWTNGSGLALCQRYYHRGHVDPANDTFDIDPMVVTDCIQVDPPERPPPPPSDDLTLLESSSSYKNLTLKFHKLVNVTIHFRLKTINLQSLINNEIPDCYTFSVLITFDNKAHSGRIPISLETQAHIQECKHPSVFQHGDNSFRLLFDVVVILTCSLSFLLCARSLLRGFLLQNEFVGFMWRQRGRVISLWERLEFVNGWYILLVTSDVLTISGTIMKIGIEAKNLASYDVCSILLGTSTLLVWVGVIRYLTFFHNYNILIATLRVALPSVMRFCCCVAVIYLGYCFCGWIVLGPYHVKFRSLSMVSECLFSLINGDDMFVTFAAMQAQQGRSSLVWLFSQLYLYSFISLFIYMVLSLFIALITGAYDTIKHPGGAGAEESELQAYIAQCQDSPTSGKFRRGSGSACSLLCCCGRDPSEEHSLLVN
#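 TRPML1-DL cells, Tet-induced overnight (~16 h, 37 °C) at 1,500 cells/well, were loaded with Ca8 no-wash dye plus quencher for 45-90 min at room temperature. Compounds were pinned during FDSS kinetic reading; agonist 54-4 at EC80 (4 uM final) then added.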
# A-T KAP1 phos: candidate therapy for ataxia-telangiectasia; 0.19% of 320,000 active; F2112 A-T fibroblasts, KAP-1 phosphorylation AlphaLISA; neocarzinostatin DNA damage 30 min before lysis; Potency, µM (highest dose often 57.5 µM), inactives show at the top dose activation, most hits filed as activators; note: potency is the fitted concentration of half-maximal effect; % of control where 0% means no effect; nearly all actives have a fitted effect of over 45% in size
#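 ATM-like activity read as KAP-1 phosphorylation via AlphaLISA donor/acceptor antibody pairs after lysis and 6 hr at 25C. Cells were ATM-null patient fibroblasts (F2112, hTERT), dosed 60 min, then exposed to the DSB inducer NCS for 30 min.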
# TRPML1 agonist: human mucolipin-1 channel agonism. Q9GZU1. TRPML1-expressing cells, Ca2+ dye fluorescence, FDSS. activation, % (no concentration beside the values). 0.12% of 410,000 active; in the data active = activation above about 50%; inconclusive = mostly about 30% to 49%; note: 0% is about no effect
#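 Kinetic FDSS Ca2+ read in Tet-induced TRPML1-DL cells (ABD Ca8 dye plus quencher, 45-90 min RT loading): baseline, then compound, then 110 s agonist window; EC80 agonist 54-4 at 4uM final added afterwards for a 110 s antagonist window.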
# Vif-A3G inh: inhibitors of Vif-APOBEC3G interaction | 0.076% of 410,000 active | Q9HC16 | Potency, µM (doses to about 46.1 µM), for the others: at the highest dose activity, negative = active, hits mostly inhibitors | HeLa A3G-eYFP + Vif (tagged APOBEC3G with the HIV-1 protein that degrades it), YFP fluorescence, overnight; note: potency is the fitted concentration of half-maximal effect; % is set by controls: 0 for no effect and ±100 for the full control effect; nearly all actives have a fitted effect of over 60% in size
#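 HeLa cells stably expressing Vif and C-terminally eYFP-tagged A3G, seeded overnight at 37 deg C, then exposed to compound by pintool overnight at 37 deg C. Rise in yellow fluorescence (Ex 488/Em 500-530, Acumen) marks blocked Vif-driven A3G degradation.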
# Vif-APOBEC3F blk: blocks the Vif interaction with APOBEC3F; HeLa A3F-eYFP + Vif (tagged APOBEC3F with the HIV-1 protein that degrades it), YFP fluorescence increase; Potency, µM (top dose mostly 46.1 µM), for inactives: at the highest dose activity, negative = active; 0.2% of 390,000 active; AID 602313; note: potency is the fitted concentration of half-maximal effect; % of control where 0% means no effect; nearly all actives have a fitted effect of over 65% in size
#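 Fluorescence increase (Ex 488/Em 500-530) after overnight compound treatment at 37 deg C flags inhibition of Vif-driven A3F-eYFP loss in stable HeLa A3F-eYFP/Vif cells seeded overnight beforehand.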
# Numbers without * were called inactive; ? = inconclusive; . = no result shown; ! = a repeat was not active. A selection: hits, their analogues and other compounds. The true share with any hit is near 0.54%. Unless noted, calls come from the whole dose curve; as a rule, active = well fitted curve in the direction sought with a large enough effect; inconclusive = small, poorly fitted or top-dose-only effect, or another doubt; inactive = no such curve, though single readings can be large; an effect the other way counts as inactive or inconclusive.
SMILES,TRPML1 inh,A-T KAP1 phos,TRPML1 agonist,Vif-A3G inh,Vif-APOBEC3F blk
CC(=O)Nc1ccc(Nc2c3c4c(cccc4n(C)c2=O)C(=O)c2ccccc2-3)cc1,1,0%,2,-12%,8.9µM*
CCOC(=O)c1c(C)oc2c1c(CN1CCN(C(=O)OCC)CC1)c(O)c1ccccc12,-2,32µM*,0,-18%,-12%
Fc1ccc(C2NC(=S)NC3=C2N2CCC3CC2)cc1 (configuration not stated),-8,3%,3,-2%,-5%
COc1ccc(/C=C/C(=O)NCC2COc3ccccc3O2)c(OC)c1 (configuration not stated),5,-3%,1,0%,4%
N#Cc1ccc(NC(=O)COCc2cc(-c3ccc(F)cc3)on2)cc1,17,.,1,1%,0%
Cc1c(Cn2cnc3c(cnn3C(C)(C)C)c2=O)cccc1C(F)(F)F,12,.,1,-4%,.
CNC(=S)N(CCO)Cc1cc2cc3c(cc2[nH]c1=O)OCCO3,-8,2.8µM*,1,-1%,0%
CCCCCn1c(=O)[nH]c2cc(C(=O)Nc3cc(OC)cc(OC)c3)ccc2c1=O,4,.,-1,-1%,28µM*
Cc1cccc2c(=O)[nH]c3c(-c4nc(-c5ccc(Cl)cc5)cs4)c(O)cn3c12,.,.,0,-6%,.
CCCCn1c(NC(=O)c2ccco2)c(S(=O)(=O)c2ccc(C)cc2)c2nc3ccccc3nc21,9,4%,0,?,25µM*
CCC/C=N/NC(=O)c1[nH]c2c([N+](=O)[O-])cccc2c1C,-8,4%,0,7.1µM*,9%
COC(=O)CN1C(=O)S/C(=C/c2ccc(N3CCCCC3)o2)C1=O,-4,2%,18,13%,?
CCC(=O)N1c2ccccc2CC1C(=O)NCCc1cc(OC)c(OC)c(OC)c1 (configuration not stated),-25,.,0,-1%,1%
O=Nc1ccc(/C=C/c2ccnc3ccccc23)cc1,.,.,-1,0%,.
CCSc1nnc(-c2sc3nnc(-c4ccccc4)c(-c4ccccc4)c3c2N)o1,-4,15%,27,3.2µM*,13µM*
CC(C)COc1ccc(C(=O)N/C(=C/c2cccc([N+](=O)[O-])c2)C(=O)O)cc1,9,2%,1,10µM*,-9%
CC(C)n1cc(/C=C/c2cc[n+](C)cc2)c2ccccc21,-22,-6%,23,4µM*,-498%
COc1ccc(N(C(=O)COc2c(C)cccc2C)S(=O)(=O)c2ccc(Cl)cc2)cc1,32,.,0,-11%,-2%
C[C@@H](C(=O)N1CCN(C(=O)OC(C)(C)C)CC1)n1cc(-c2cn([C@@H](C)C(=O)N3CCN(C(=O)OC(C)(C)C)CC3)nn2)nn1,.,22µM*,.,.,.
COc1ccc(NC(=O)c2cnc(Nc3ccc(C)c(Cl)c3)c3ccccc23)c(OC)c1,-10,.,-1,3%,0%
CC(C)(C)n1nnnc1C(c1ccccc1)N1CCN(c2ncc(C(F)(F)F)cc2Cl)CC1 (configuration not stated),.,.,57*,.,.
Cn1ccc2c(N3CCCC3)cc3c(c21)C1CCC3C1 (configuration not stated),0,.,0,0%,.
CCOCCCNC(=O)C(c1ccc(Cl)cc1)N(Cc1ccc2c(c1)OCO2)C(=O)c1ccc(NC(C)=O)cc1 (configuration not stated),-6,.,1,-1%,2%
N#C/C(=C\c1ccc(C(=O)O)cc1)c1ccccn1,-12,3%,-1,-1%,3%
N#Cc1c(NC(=O)/C=C/C(=O)O)sc2c1CCN(Cc1ccccc1)C2,-2,11%,6,?,25µM*
SMILES,TRPML1 inh,A-T KAP1 phos,TRPML1 agonist,Vif-A3G inh,Vif-APOBEC3F blk
C=C(C(=O)Oc1ccccc1C(C)(C)C)c1ccccc1,.,35µM*,.,.,.
Nc1ccc2c3c(cccc13)C(=O)N(c1ccccc1)C2=O,-3,12%,94*,5%,?
CNC(=S)N(CCO)Cc1cc2cc3c(cc2[nH]c1=O)OCO3,1,-20%,1,-5%,-1%
COc1cc2c(NC3CCN(C(C)C)CC3)nc(N3CCCN(C)CC3)nc2cc1OCCOCCN1CCCC1,.,.,0,1%,.
O=S(=O)(Nc1cc(C(F)(F)F)ccc1N1CCOCC1)c1ccccc1,10,1%,0,-8%,-5%
Cc1cc(C(C)(C)C)oc1C(=O)N(CC(=O)NC1CCCC1)c1cccc(C(F)(F)F)c1,-6,-1%,52*,-2%,-7%
CC(=O)Nc1ccc(NC(=O)CSc2nnnn2-c2ccc(F)cc2)cc1,5,3.2µM*,-1,2%,?
O=C(N/N=C/c1ccc([N+](=O)[O-])o1)c1cc2ccccc2o1,-19,0%,1,?,-12%
Cc1cc(Cl)cc2c(N=Nc3ccccc3C(=O)O)c(O)[nH]c12,41,49%,0,-1%,1%
COc1cc(/C=C/C(=O)O)ccc1O,.,.,.,-1%,4%
CCCCCCCCCC[n+]1ccc(/C=C/c2c[nH]c3ccccc23)cc1,.,.,68*,7%,.
CN(C)c1ccc(/C=C/c2ccc3ccccc3n2)cc1,-11,30%,52*!,-19%,?
CC(=O)Nc1sc(N/N=C/c2ccccc2)nc1-c1ccc(C)cc1,18,1%,0,0%,17%
CC(=O)c1cc(-c2ccccc2)n(CCC(=O)Nc2nc3c(C)cccc3s2)c1C,-13,.,1,-3%,1%
Cc1cc(F)ccc1NC(=O)CN1C(=O)CCc2cc(S(=O)(=O)N3CCOCC3)ccc21,7,.,-1,6%,2%
COc1ccc(-c2c3c(=O)n(C)c(=O)n(C)c3cn2-c2ccc(O)cc2)cc1,13,32µM*,1,-1%,8%
COc1cc2nc(N3CCCN(C)CC3)nc(NC3CCOCC3)c2cc1OC,.,.,1,.,.
O=C1c2cccc3c(N4CCCCC4)ccc(c23)C(=O)N1c1ccccc1O,-9,5%,58*,14%,8.9µM*
N#C/C(=C/c1ccc(-c2ccc(S(N)(=O)=O)cc2)o1)c1nc2ccccc2s1,3,1%,64*,?,?
O=C(C1=C(O)C(=O)N(c2nccs2)C1c1ccccc1)c1cc2ccccc2o1 (configuration not stated),-2,-2%,92*,-21%,?
Cc1ccc(OCCCCN2CCc3ccccc3C2)c(C)c1,28,35µM*,2,1%,1%
CCNC(=S)N/N=C(\C)c1ccc(N2CCOCC2)cc1,9,-3%,-1,0%,22µM*
